Of roughly 7,900 targets only a part is listed; those with a hit were picked by preference. About 0.6% of all pairs of compound and target were hits. A number with no mark means an inactive call.
Columns and labels:
Test in all cases: log2 fold change, soluble protein after heating vs DMSO (PISA); higher = thermal stabilisation; K562 cells, 10 uM, 30 min; active = over 0.2 and 3.5 SD of the protein, either way, in both replicates (recomputed)
saracatinib = compound: CN1CCN(CCOc2cc(OC3CCOCC3)c3c(Nc4c(Cl)ccc5c4OCO5)ncnc3c2)CC1 [saracatinib]
Summary of the method: (§1)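 Thermal stability values are relative to control samples and come from duplicates. They are expressed as log2 fold changes. For measurement, K562 cells (2×10^6 cells/mL) received 10 μM compound for 30 min, and aliquots were heated for 3 min over 48°C-58°C, pooled, and extracted at 4°C in PBS with 0.5% NP-40. Soluble protein, the supernatant after 21,000xg for 90 min, was quantified by TMTpro 16plex LC-MS/MS with equalised channel sums.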

sotrastaurin = compound: CN1CCN(c2nc(C3=C(c4c[nH]c5ccccc45)C(=O)NC3=O)c3ccccc3n2)CC1 [sotrastaurin]
Summary of the method: as §1

alvocidib = compound: CN1CC[C@H](c2c(O)cc(O)c3c(=O)cc(-c4ccccc4Cl)oc23)[C@H](O)C1 [alvocidib]
Summary of the method: as §1

Tubastatin A = compound: CN1CCc2c(c3ccccc3n2Cc2ccc(C(=O)NO)cc2)C1 [Tubastatin A]
Summary of the method: as §1

[1] = compound: CNC(=O)C1=CC=CC=C1NC2=NC(=NC=C2Cl)NC3=C(C=C(C=C3)N4CCOCC4)OC
Summary of the method: as §1

defactinib = compound: CNC(=O)c1ccc(Nc2ncc(C(F)(F)F)c(NCc3nccnc3N(C)S(C)(=O)=O)n2)cc1 [defactinib]
Summary of the method: as §1

rucaparib = compound: CNCc1ccc(-c2[nH]c3cc(F)cc4c3c2CCNC4=O)cc1 [rucaparib]
Summary of the method: as §1

[2] = compound: CNc1nc(-c2ccc3c(N)n[nH]c3c2)cc(N2C[C@@H](C(=O)NC3CCCCC3)CC[C@H]2C)n1
Summary of the method: as §1

encorafenib = compound: COC(=O)N[C@@H](C)CNc1nccc(-c2cn(C(C)C)nc2-c2cc(Cl)cc(NS(C)(=O)=O)c2F)n1 [encorafenib]
Summary of the method: as §1

[3] = compound: COC(=O)[C@H](CCSC)NC(=O)C1=C(C=C(C=C1)NC[C@H](CS)N)C2=CC=CC=C2
Summary of the method: as §1

filanesib = compound: CON(C)C(=O)N1N=C(c2cc(F)ccc2F)S[C@@]1(CCCN)c1ccccc1 [filanesib]
Summary of the method: as §1

zotarolimus = compound: CO[C@H]1C[C@@H]2CC[C@@H](C)[C@@](O)(O2)C(=O)C(=O)N2CCCC[C@H]2C(=O)O[C@H]([C@H](C)C[C@@H]2CC[C@H](n3cnnn3)[C@H](OC)C2)CC(=O)[C@H](C)/C=C(\C)[C@@H](O)[C@@H](OC)C(=O)[C@H](C)C[C@H](C)/C=C/C=C/C=C/1C [zotarolimus]
Summary of the method: as §1

idasanutlin = compound: COc1cc(C(=O)O)ccc1NC(=O)[C@@H]1N[C@@H](CC(C)(C)C)[C@](C#N)(c2ccc(Cl)cc2F)[C@H]1c1cccc(Cl)c1F [idasanutlin]
Summary of the method: as §1

alisertib = compound: COc1cc(Nc2ncc3c(n2)-c2ccc(Cl)cc2C(c2c(F)cccc2OC)=NC3)ccc1C(=O)O [alisertib]
Summary of the method: as §1

[4] = compound: COc1cc2nc(-c3cc(F)ccc3O)nc(N[C@@H]3CNC[C@H]3C(C)(C)O)c2cc1OC
Summary of the method: as §1

gefitinib = compound: COc1cc2ncnc(Nc3ccc(F)c(Cl)c3)c2cc1OCCCN1CCOCC1 [gefitinib]
Summary of the method: as §1

[5] = compound: COc1cccc2cc(-c3nc([C@H]4CC[C@H](C(=O)O)CC4)n4ncnc(N)c34)[nH]c12
Summary of the method: as §1

lapatinib = compound: CS(=O)(=O)CCNCc1ccc(-c2ccc3ncnc(Nc4ccc(OCc5cccc(F)c5)c(Cl)c4)c3c2)o1 [lapatinib]
Summary of the method: as §1

pictilisib = compound: CS(=O)(=O)N1CCN(Cc2cc3nc(-c4cccc5[nH]ncc45)nc(N4CCOCC4)c3s2)CC1 [pictilisib]
Summary of the method: as §1

[6] = compound: COC1=CC=C(C=C1)CN2C=CC3=C2C=C(C=C3)C(=O)NO
Summary of the method: as §1

Chain of UniProt Q9Y3L5 (Q9Y3L5 whole entry, looked up): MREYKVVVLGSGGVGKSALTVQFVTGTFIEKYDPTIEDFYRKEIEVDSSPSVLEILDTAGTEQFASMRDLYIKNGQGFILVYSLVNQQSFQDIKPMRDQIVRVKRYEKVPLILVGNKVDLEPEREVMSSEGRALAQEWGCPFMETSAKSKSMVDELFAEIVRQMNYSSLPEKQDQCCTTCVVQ
Chain of UniProt Q5VTB9 (Q5VTB9 whole entry, looked up): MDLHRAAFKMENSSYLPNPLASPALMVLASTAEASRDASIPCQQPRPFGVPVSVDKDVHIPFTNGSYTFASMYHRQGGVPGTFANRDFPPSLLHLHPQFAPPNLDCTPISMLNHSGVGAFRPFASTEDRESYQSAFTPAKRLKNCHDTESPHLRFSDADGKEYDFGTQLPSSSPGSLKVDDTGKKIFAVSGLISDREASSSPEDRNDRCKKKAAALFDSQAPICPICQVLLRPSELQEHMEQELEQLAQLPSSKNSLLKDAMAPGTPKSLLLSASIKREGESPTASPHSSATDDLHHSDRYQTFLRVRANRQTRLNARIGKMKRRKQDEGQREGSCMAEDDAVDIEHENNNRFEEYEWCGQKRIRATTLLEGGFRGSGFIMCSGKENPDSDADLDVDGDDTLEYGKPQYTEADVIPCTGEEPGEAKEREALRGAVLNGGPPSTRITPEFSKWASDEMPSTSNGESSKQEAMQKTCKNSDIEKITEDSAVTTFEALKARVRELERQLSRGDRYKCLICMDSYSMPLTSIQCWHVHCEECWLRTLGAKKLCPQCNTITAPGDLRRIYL
Chain of UniProt O43819 (O43819 whole entry, looked up): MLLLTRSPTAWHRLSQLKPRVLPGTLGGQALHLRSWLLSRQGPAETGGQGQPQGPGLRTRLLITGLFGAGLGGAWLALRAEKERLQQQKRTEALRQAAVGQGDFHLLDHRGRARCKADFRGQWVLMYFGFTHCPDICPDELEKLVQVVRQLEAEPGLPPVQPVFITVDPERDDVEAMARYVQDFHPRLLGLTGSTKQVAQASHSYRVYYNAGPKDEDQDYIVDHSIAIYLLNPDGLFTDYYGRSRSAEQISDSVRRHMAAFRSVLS
Chain of UniProt Q6NUM9 (Q6NUM9 whole entry, looked up): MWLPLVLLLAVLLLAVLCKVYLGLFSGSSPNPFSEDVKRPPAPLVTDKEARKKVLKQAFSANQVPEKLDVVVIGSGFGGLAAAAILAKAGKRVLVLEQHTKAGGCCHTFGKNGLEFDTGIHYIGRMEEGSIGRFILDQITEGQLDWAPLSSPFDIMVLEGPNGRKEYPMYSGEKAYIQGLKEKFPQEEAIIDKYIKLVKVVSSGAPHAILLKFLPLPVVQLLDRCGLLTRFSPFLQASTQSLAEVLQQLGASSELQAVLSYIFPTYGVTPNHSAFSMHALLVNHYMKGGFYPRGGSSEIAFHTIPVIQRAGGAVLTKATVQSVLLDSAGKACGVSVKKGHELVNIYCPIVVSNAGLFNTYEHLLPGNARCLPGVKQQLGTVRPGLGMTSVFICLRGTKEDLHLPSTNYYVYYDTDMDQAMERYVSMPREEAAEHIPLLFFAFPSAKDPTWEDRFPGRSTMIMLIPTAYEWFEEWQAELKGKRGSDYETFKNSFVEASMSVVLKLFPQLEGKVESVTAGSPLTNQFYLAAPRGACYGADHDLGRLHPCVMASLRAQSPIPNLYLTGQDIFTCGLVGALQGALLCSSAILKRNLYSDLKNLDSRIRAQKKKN
Chain of UniProt Q01974 (Q01974 whole entry, looked up): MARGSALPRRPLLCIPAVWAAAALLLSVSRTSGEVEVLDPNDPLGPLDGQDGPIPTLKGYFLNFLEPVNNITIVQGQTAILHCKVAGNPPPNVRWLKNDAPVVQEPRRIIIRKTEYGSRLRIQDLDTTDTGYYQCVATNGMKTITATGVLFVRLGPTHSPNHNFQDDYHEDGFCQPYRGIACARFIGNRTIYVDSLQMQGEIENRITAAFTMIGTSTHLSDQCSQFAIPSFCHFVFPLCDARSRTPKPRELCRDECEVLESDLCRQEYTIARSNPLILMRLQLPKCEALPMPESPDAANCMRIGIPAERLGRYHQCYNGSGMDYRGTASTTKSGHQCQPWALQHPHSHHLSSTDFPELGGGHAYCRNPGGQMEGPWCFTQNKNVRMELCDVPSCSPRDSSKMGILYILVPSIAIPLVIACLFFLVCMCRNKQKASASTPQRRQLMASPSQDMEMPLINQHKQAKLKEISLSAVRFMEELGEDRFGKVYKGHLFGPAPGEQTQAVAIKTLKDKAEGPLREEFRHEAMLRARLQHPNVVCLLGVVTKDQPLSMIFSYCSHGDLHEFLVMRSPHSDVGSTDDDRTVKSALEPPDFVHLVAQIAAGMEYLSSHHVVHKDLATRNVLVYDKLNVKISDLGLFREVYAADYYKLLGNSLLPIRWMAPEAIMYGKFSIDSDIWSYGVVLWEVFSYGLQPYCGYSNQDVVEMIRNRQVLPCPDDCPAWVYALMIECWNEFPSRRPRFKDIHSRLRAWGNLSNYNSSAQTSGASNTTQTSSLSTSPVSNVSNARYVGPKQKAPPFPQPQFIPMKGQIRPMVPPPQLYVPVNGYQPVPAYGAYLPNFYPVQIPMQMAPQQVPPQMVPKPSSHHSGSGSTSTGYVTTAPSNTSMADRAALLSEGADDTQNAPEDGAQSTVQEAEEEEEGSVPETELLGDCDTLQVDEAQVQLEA
Chain of UniProt Q15287 (Q15287 whole entry, looked up): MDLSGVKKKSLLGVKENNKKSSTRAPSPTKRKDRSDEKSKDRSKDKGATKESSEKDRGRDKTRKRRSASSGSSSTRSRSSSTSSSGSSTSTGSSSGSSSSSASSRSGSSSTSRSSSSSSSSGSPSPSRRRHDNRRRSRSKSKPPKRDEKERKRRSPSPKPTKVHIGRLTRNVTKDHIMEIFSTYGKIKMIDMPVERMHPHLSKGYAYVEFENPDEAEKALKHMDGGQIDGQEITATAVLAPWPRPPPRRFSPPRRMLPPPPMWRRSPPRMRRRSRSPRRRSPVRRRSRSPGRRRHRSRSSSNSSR
Chain of UniProt Q96EE3 (Q96EE3 whole entry, looked up): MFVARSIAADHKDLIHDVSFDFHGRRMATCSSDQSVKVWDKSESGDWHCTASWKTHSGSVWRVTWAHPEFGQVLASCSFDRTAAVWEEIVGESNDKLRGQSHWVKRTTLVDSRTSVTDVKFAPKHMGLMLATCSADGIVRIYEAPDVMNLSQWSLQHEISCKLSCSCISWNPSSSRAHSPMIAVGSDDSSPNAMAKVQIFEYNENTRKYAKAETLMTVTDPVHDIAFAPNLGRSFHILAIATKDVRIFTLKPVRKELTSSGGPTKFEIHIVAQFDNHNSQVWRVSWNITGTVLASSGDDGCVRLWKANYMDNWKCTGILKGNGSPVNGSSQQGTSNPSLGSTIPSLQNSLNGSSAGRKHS
Chain of UniProt Q9H2X9 (Q9H2X9 whole entry, looked up): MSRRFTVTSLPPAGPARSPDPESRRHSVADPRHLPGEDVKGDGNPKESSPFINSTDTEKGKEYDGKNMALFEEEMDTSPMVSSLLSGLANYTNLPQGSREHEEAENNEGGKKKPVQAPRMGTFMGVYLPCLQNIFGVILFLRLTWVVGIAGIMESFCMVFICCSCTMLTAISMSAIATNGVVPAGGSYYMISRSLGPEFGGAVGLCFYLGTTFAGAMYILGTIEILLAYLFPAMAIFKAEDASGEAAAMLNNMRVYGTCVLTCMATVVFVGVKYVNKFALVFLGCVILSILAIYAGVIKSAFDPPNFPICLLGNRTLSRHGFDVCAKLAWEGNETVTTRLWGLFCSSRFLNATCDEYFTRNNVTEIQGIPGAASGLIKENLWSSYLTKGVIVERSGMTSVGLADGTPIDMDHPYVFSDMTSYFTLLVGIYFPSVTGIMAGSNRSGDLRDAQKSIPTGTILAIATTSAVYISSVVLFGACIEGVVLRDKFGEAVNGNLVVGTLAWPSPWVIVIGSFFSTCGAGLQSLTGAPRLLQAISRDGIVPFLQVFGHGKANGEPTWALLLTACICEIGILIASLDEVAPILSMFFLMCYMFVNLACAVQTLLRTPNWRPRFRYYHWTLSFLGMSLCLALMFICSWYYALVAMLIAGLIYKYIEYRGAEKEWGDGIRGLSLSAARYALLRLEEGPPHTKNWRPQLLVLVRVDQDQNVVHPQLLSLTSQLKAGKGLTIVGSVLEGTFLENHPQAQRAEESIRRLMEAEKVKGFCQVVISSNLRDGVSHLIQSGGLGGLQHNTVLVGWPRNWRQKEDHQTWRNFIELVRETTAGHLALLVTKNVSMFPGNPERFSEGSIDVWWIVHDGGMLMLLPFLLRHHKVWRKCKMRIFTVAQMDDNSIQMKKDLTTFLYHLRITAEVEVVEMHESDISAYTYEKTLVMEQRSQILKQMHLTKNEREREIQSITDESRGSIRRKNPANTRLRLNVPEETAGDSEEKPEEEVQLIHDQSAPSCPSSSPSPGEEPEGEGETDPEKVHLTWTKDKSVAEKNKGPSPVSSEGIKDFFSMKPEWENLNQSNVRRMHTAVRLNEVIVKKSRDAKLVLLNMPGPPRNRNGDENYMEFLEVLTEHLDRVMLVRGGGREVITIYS
Chain of UniProt Q5VZM2 (Q5VZM2 whole entry, looked up): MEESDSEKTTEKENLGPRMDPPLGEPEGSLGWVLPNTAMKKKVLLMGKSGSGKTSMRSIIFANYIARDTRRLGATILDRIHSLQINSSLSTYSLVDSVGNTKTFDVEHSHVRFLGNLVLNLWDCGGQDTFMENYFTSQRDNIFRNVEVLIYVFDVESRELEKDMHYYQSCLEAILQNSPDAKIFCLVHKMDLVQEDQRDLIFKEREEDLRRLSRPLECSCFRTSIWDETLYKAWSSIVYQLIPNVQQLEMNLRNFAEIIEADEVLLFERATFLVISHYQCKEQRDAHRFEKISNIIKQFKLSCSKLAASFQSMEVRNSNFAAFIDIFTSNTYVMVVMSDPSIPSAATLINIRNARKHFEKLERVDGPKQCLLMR
Chain of UniProt P60602 (P60602 whole entry, looked up): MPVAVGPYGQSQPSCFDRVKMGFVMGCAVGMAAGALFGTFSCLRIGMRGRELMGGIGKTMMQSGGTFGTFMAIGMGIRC

| Target | log2 fold change (saracatinib) | log2 fold change (sotrastaurin) | log2 fold change (alvocidib) | log2 fold change (Tubastatin A) | log2 fold change [1] | log2 fold change (defactinib) | log2 fold change (rucaparib) | log2 fold change [2] | log2 fold change (encorafenib) | log2 fold change [3] | log2 fold change (filanesib) | log2 fold change (zotarolimus) | log2 fold change (idasanutlin) | log2 fold change (alisertib) | log2 fold change [4] | log2 fold change (gefitinib) | log2 fold change [5] | log2 fold change (lapatinib) | log2 fold change (pictilisib) | log2 fold change [6] |
| --- | --- | --- | --- | --- | --- | --- | --- | --- | --- | --- | --- | --- | --- | --- | --- | --- | --- | --- | --- | --- |
| RAP2C (UniProt Q9Y3L5) | 0.04 | 0.026 | -0.009 | -0.014 | -0.058 | -0.044 | -0.003 | -0.054 | -0.041 | 0.01 | -0.011 | -0.031 | 0.008 | -0.073 | 0.016 | -0.01 | 0.031 | 0.1 | -0.799 (active) | – |
| SEH1L isoform 1 (UniProt Q96EE3) | 0.009 | -0.022 | 0.018 | -0.015 | -0.029 | -0.012 | -0.016 | -0.053 | 0.025 | -0.007 | 0.012 | -0.03 | -0.014 | -0.024 | 0.025 | 0.015 | 0.038 | -0.045 | 0.017 | -0.004 |
| RAB33B (UniProt Q9H082) | 0.158 | 0.057 | 0.038 | 0.013 | -0.01 | -0.005 | 0.035 | -0.031 | 0 | 0.032 | -0.018 | -0.073 | 0.036 | 0.035 | 0.039 | 0.037 | 0.087 | 0.046 | 0.106 | -0.104 |
| RNF220 (UniProt Q5VTB9) | 0.012 | 0.022 | -0.066 | 0.066 | -0.008 | -0.059 | -0.043 | -0.038 | 0.031 | 0.015 | 0.108 | 0.062 | -0.006 | -0.062 | 0.047 | -0.032 | 0.002 | -0.006 | 0.068 | -0.004 |
| SEPTIN5 (UniProt G3XAH0) | 0.045 | 0.023 | -0.033 | -0.038 | 0.042 | -0.023 | – | 0.032 | – | 0.028 | -0.044 | 0.045 | 0.027 | 0.003 | 0.011 | -0.057 | 0.036 | 0.094 | 0.051 | – |
| SLC12A5 (UniProt Q9H2X9) | -0.152 | 0.053 | -0.067 | -0.072 | -0.007 | 0.08 | -0.138 | 0.148 | 0.044 | 0.075 | -0.071 | -0.076 | 0.017 | 0.299 | -0.097 | – | 0.124 | 0.085 | – | 0.323 |
| SCO2 (UniProt O43819) | 0.034 | 0.087 | 0.006 | 0.016 | -0.042 | 0.017 | 0.087 | -0.004 | 0.003 | -0.124 | 0.039 | 0.057 | -0.099 | -0.103 | -0.097 | – | 0.117 | 0 | -0.015 | -0.078 |
| ROMO1 (UniProt P60602) | 0.022 | -0.091 | 0.023 | 0.048 | 0.013 | – | -0.038 | -0.012 | 0.026 | – | -0.024 | -0.069 | 0.044 | 0.005 | -0.024 | 0.034 | 0.033 | -0.079 | 0.035 | – |
| SEC24A (UniProt O95486) | 0.002 | -0.055 | -0.071 | 0.03 | 0.032 | -0.013 | 0.002 | -0.033 | 0.091 | -0.009 | -0.083 | 0.033 | -0.087 | -0.002 | -0.004 | -0.028 | -0.016 | -0.021 | -0.077 | 0.029 |
| RETSAT (UniProt Q6NUM9) | -0.088 | 0.054 | 0.03 | 0.185 | 0.02 | -0.05 | -0.001 | -0.014 | 0.012 | -0.075 | 0.109 | 0.094 | -0.077 | 0.067 | 0.064 | 0.052 | -0.093 | 0.192 | 0.074 | 0.051 |
| RPS13 (UniProt P62277) | -0.149 | 0 | 0.287 | 0.106 | 0.097 | 0.339 | 0.261 | 0.111 | 0.137 | 0.031 | 0.394 | 0.015 | 0.145 | -0.164 | -0.012 | -0.051 | -0.316 | 0.117 | -0.226 | -0.132 |
| RALY (UniProt Q9UKM9) | -0.091 | -0.031 | 0.041 | 0.226 | -0.01 | 0.089 | 0.221 | 0.066 | 0.073 | -0.021 | 0.216 | 0.055 | 0.72 (active) | 0.041 | -0.152 | -0.099 | -0.148 | 0.22 | -0.02 | -0.038 |
| RBM39 (UniProt Q14498) | -0.027 | -0.089 | 0.028 | 0.026 | -0.303 | -0.16 | 0.072 | -0.183 | 0.08 | 0.011 | 0.129 | -0.006 | 0.262 | -0.058 | -0.055 | -0.019 | 0.009 | 0.026 | -0.014 | 0.117 |
| RNPS1 (UniProt Q15287) | 0.036 | 0.013 | -0.016 | 0.107 | -0.243 | -0.067 | 0.023 | -0.026 | -0.033 | -0.019 | 0.13 | -0.014 | 0.274 | 0.024 | -0.073 | 0.04 | -0.005 | 0.075 | -0.001 | 0.062 |
| RRAGB (UniProt Q5VZM2) | 0.076 | 0.028 | -0.029 | -0.03 | -0.01 | -0.075 | -0.009 | -0.009 | 0.06 | 0.084 | -0.059 | -0.086 | -0.026 | -0.054 | -0.078 | -0.003 | 0.053 | 0.042 | 0.052 | -0.018 |
| ROR2 (UniProt Q01974) | 0.034 | -0.071 | -0.06 | -0.025 | -0.023 | -0.107 | -0.012 | 0.084 | 0.03 | -0.121 | -0.017 | 0.082 | 0 | -0.013 | 0.022 | 0.009 | 0.012 | 0.021 | -0.079 | -0.172 |
| RNF220 isoform 3 (UniProt Q5VTB9) | – | – | – | – | -0.067 | – | – | – | – | – | – | – | 0.073 | – | -0.153 | – | – | 0.261 | – | – |
